Tb PGK inh: qHTS Assay to Find Inhibitors of Phosphoglycerate Kinase | PGK/GAPDH coupled, Kinase-Glo luminescence, 60 min | Potency, µM (top dose mostly 57.5 µM), without a hit: at the highest dose activity change, negative = inhibition, hits mostly inhibitors | 380,000 compounds, 0.043% hits; note: potency is the fitted concentration of half-maximal effect; % is set by controls: 0 for no effect and ±100 for the full control effect; nearly all actives have a fitted effect of over 60% in size
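Luminescent ATP detection (Kinase-Glo Plus) follows a 60-minute room-temperature incubation, with wells lacking PGK as controls. Buffer: 100 mM TEA (pH 7.6), 5 mM MgCl2, 0.01% Tween-20. Coupling enzyme GAPDH (100 nM final) supplies unstable 1,3-BPG in-well.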
Glioma ERSR ind: qHTS for Inducers of the Endoplasmic Reticulum Stress Response (ERSR) in Human Glioma: qHTS; U87-MG GRP78 promoter luciferase reporter, 16 h; Potency, µM, for the others: at the top dose activation, usual class: activators; 420,000 compounds, 0.02% hits; AID 602332, 2012; note: potency is the fitted concentration of half-maximal effect; series mostly up to about 76 µM; % of control where 0% means no effect; nearly all actives have a fitted effect of over 35% in size
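ERSR induction read as luciferase luminescence (Bright-Glo, 10 min at room temperature) in stably transfected human U87-MG glioma cells exposed to compounds for 16 h, using GRP78 as sensor.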
Pin1 inh: qHTS Assay to Find Inhibitors of Pin1; Pin1 FP peptide displacement, HiFluor488, 10 min; 390,000 compounds, 0.009% hits; Peptidyl-prolyl cis-trans isomerase NIMA-interacting 1 (Homo sapiens), Q13526; Potency, µM (highest dose often 115 µM), for the others: at the highest dose activity, negative = inhibition, actives largely listed as inhibitors; active = well fitted inhibition curve with a large enough effect in the polarisation, with a control signal flat, not every such curve was filed as active; inconclusive = small, poorly fitted or top-dose-only effect, or effect the other way, or a change in a side signal; inactive = no such curve, though single readings can be large or run the other way; the % refers to the polarisation; note: potency is the fitted concentration of half-maximal effect; % is set by controls: 0 for no effect and ±100 for the full control effect
FEN1 inh: qHTS Assay for the Inhibitors of Human Flap endonuclease 1 (FEN1) | AID 588795, 2011 | P39748 | Recombinant FEN1 flap cleavage, fluorescence, 15 min | 390,000 compounds, 0.35% hits | Potency, µM (doses to about 114 µM), inactives show top-dose activity change, negative = inhibition, usual class: inhibitors; note: potency is the fitted concentration of half-maximal effect; % is set by controls: 0 for no effect and ±100 for the full control effect; nearly all actives have a fitted effect of over 65% in size
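FEN1 at 10 nM, compound pretreatment for 15 min (room temperature), 50 nM final substrate to initiate; endpoint reads at 0 and 15 min; DMSO-only plates used as vehicle background.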
WRN inhibitor: qHTS for Inhibitors of WRN Helicase. WRN helicase unwinding, fluorescent forked duplex, kinetic. Potency, µM (series often up to 114 µM), for inactives: top-dose activity change, negative = inhibition, actives largely listed as inhibitors. 360,000 compounds, 0.46% hits. AID 651768, 2012; note: potency is the fitted concentration of half-maximal effect; % is set by controls: 0 for no effect and ±100 for the full control effect; nearly all actives have a fitted effect of over 55% in size
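WRN at 20 nM final was preincubated with compound for 15 min at room temperature; reaction started with 100 nM forked duplex oligonucleotide carrying fluorophore and quencher plus 2 mM ATP (final). Unwinding followed kinetically by red fluorescence (ex 525/em 598 nm).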
PI5P4Ka inh: qHTS for Inhibitors of phosphatidylinositol 5-phosphate 4-kinase (PI5P4K). 330,000 compounds, 1.2% hits. Phosphatidylinositol 5-phosphate 4-kinase type-2 alpha (Homo sapiens), P48426. max response, %. PI5P4Kalpha enzyme, ADP-Glo luminescence, 60 min; hits give low values. AID 652105, 2013; active = max response of -50% or lower; inconclusive = between -30% and -50%; inactive = -30% or higher; note: value at the top dose of about 77 µM; % is set by controls: 0 for no effect and ±100 for the full control effect
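Human PI5P4Kalpha with substrate in 0.038 M HEPES pH 7.4, 0.28 mM EGTA, 0.1% CHAPS, 5% DMSO; reaction started with 5 microM ATP (final), 60 min at room temperature. ADP formed read by ADP-Glo luminescence.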
Numbers without * were called inactive; i = inactive; u = inconclusive; x = no result given; [ ] = dose if it differs, or a comment. In the library only some 1.3% were active in any assay of this set; here they are far more common. Unless noted, calls come from the whole dose curve; as a rule, active = well fitted curve in the direction sought with a large enough effect; inconclusive = small, poorly fitted or top-dose-only effect, or another doubt; inactive = no such curve, though single readings can be large; an effect the other way counts as inactive or inconclusive.

SMILES	Tb PGK inh	Glioma ERSR ind	Pin1 inh	FEN1 inh	WRN inhibitor	PI5P4Ka inh
CC(C)(C)C(=O)c1sc2nc(-c3cccs3)cc(C(F)(F)F)c2c1N	-3.9%	-2.0%	u	11.4%	100µM*	x
COc1ccc(C(=O)N2CCC3(CC2)c2ccccc2[C@@H](NC(=O)c2ccccn2)[C@@H]3OC)c(O)c1	x	-5.0%	x	x	x	x
N#C/C(=C\c1ccc(-c2ccc(Br)cc2)o1)C(=O)Nc1ccccc1O	x	x	-7.9%	-31.1%	x	x
Oc1cccc(Nc2nc(O)c(/C=C3\C=Nc4ccccc43)s2)c1	-8.0%	0.4%	u	-18.2%	u	-101.6*
O=C1/C(=C/c2ccco2)CCc2ccccc21	u	-1.0%	-6.2%	-0.4%	-0.5%	-3.4
O=C(O)/C(CC(=O)c1ccc(Cl)cc1)=N/Nc1ccc([N+](=O)[O-])cc1[N+](=O)[O-]	-3.6%	-2.3%	x	-15.0%	-14.2%[11.6 µM]	-53.4*
O=C1NC(=S)NC(=O)C1=Cc1ccccc1C(=O)O	i	-4.2%	x	-2.3%	-19.5%	-73.0*
CCCSC1=N/C(=C\C=C\c2ccco2)C(=O)S1	u	0.1%	-15.3%	50.1µM*	u	-67.1*
O=C(NCC1Cc2cccc(-c3cccnc3)c2O1)c1cc(-c2ccccc2)n[nH]1 (stereo not given)	x	-0.5%	x	x	x	x
CCn1c(=O)cc(OCC(=O)O)c2ccccc21	8.8%	-3.7%	1.0%	6.0%	4.0%	u
Cc1ccccc1N1CCN(C2=NC(=O)/C(=C/c3cn[nH]c3-c3ccccc3)S2)CC1	-6.5%	-3.5%	3.0%	-1.4%	-5.8%	-61.5*
Cc1cccc(C)c1NC(=O)C(C1CC1)n1c(=O)c(-c2ccco2)nc2ccccc21 (stereo not given)	x	x	x	x	-3.5%	u
Cc1cccc(-n2nc3c(c2NC(=O)c2ccco2)CSC3)c1C	-8.3%	-6.2%	-17.4%	u	44.7µM*	x
COC(=O)c1cc(CNC(=O)c2ccccc2)cc(NC(=O)c2ccccc2OC)c1	x	0.1%	x	x	x	x
CN(Cc1cnc2nc(N)nc(N)c2n1)c1ccc(C(=O)N[C@H](CCC(=O)O)C(=O)O)cc1	x	-4.4%	x	x	x	x
COC(=O)c1c(OCc2ccccn2)cc(=O)n2c1CCN(Cc1ccc3nsnc3c1)CC2	x	-5.4%	x	x	x	x
CCc1nn2c(=O)cc(COc3ccc(/C=C4\C(=N)N5N=C(C)SC5=NC4=O)cc3)nc2s1	-29.0%	-3.2%	u	u	u	-72.3*
COC1=C(c2ccccc2)C(=O)c2ccccc2C1=O	-10.4%	-2.9%	u	-18.8%	-28.3%	3.4
Nc1ccc(C(=O)O)c(O)c1	9.3%	1.1%	-10.5%	16.9%	-8.7%	u
CC1=C(C(=O)OCc2ccccc2)C(c2ccccc2OS(=O)(=O)c2ccccc2[N+](=O)[O-])NC(=O)N1CCCC(=O)O (stereo not given)	-4.2%	12.3%	u	4.9%	-5.6%	-98.6*
O=C(Nc1ccccc1)C1CCN(c2nc(-c3ccc(Br)cc3)cs2)CC1	x	x	31.8%	x	x	x
O=C(CCN1Cc2ccccc2OC(c2ccccc2F)C1)N1CCC(N2CCCC(O)C2)CC1 (stereo not given)	x	-1.0%	x	x	x	x
Cc1ccc2[nH]c(C)cc(=O)c2c1	x	44.7µM*	x	x	x	x
NC(=O)CSc1nc2c(c(=O)n1-c1ccccc1)C1(CCCCC1)Cc1ccccc1-2	-8.2%	-2.3%	9.1%	-23.0%	0.5%	2.9
Cc1noc(C)c1CC(=O)N1CCOc2c(cc(-c3nc4ccccc4s3)cc2OC2CCOC2)C1 (stereo not given)	x	-0.9%	x	x	x	x
SMILES	Tb PGK inh	Glioma ERSR ind	Pin1 inh	FEN1 inh	WRN inhibitor	PI5P4Ka inh
O=Cc1ccc(C(=O)OCC(=O)NC(=O)Nc2ccccc2F)cc1	-4.2%	2.0%	9.8%	5.2%	-2.5%	-56.6*
NC(=O)c1ccsc1NC(=O)COC(=O)c1ccc(Cl)nc1	2.5%	0.7%	18.8%	-2.4%	-14.5%	-2.2
COc1ccc(CCNC(=O)CSc2ccsc2[N+](=O)[O-])c(OC)c1	-1.5%	-4.2%	u	16.2%	-6.8%[11.6 µM]	-57.2*
O=C(O)c1cc(-c2ccc(/C=N/NC(=S)Nc3ccccc3)o2)ccc1Cl	-13.5%	3.2%	u	-19.0%	u	-71.5*
O=C(Nc1sc2c(c1C(=O)O)CCCC2)c1ccccc1Cl	i	0.9%	-6.8%	-9.8%	-4.8%	-2.5
CC(=O)OCCCNc1cc(Sc2nc3ccccc3s2)c2nonc2c1[N+](=O)[O-]	-2.2%	-2.0%	-5.5%	-20.3%	-19.9%	-16.4
Nc1nc(=S)c2ncn(C3OC(CO)C(O)C3O)c2[nH]1 (stereo not given)	u	-6.5%	x	89.1µM*	28.2µM*	-80.7*
O=Cc1cn(CC(=O)N2CCCc3ccccc32)c2ccccc12	i	-3.1%	0.3%	8.3%	u	-69.3*
COCC(=O)Nc1cc(C(=O)N2CCCOc3c(cccc3OC)C2)c2c(c1)nc(C1CCC1)n2C	x	0.4%	x	x	x	x
Cc1cnc(-n2ncc(C(=O)NCc3ccncc3)c2C(C)C)nc1-c1ccc(F)cc1	x	-3.7%	x	x	x	x
O=C1CCc2cc(S(=O)(=O)Nc3cccc(B(O)O)c3)ccc2N1	x	x	-3.1%	x	x	x
O=C(CSc1cn[nH]n1)Nc1cccc(C(=O)O)c1	i	-0.3%	-11.4%	7.7%	u	-63.7*
N#CC1=C(N)C2=C(N3CCCCC3)CCCC2C1(C#N)C#N (stereo not given)	-2.0%	-4.7%	x	u	u	-54.0*
COc1ccc(C(=O)N2CCOc3ccc(CN4CCN(c5ccccn5)CC4)cc3C2)o1	x	-1.7%	x	x	x	x
C[C@@H](C(=O)O)c1ccc(C2CCCCC2)c2ccccc12	x	-4.2%	x	x	x	x
Cc1ccc(N/N=C/c2c(C)c(C#N)c(=O)n(C)c2O)cc1C	i	0.6%	u	u	u	-54.3*
O=C(CSc1nccc(=O)[nH]1)N1N=C2/C(=C/c3ccco3)CCCC2C1c1ccco1 (stereo not given)	-17.1%	3.4%	-2.9%	-2.4%	u	-57.8*
Cc1ncc2c(c1CNC(=O)c1cncs1)CCN(C(=O)c1ccc(C(F)(F)F)cc1)C2	x	-5.8%	x	x	x	x
COC(=O)C1=C(C)N(CCCC(=O)O)C(=O)NC1c1cccc(OC)c1 (stereo not given)	2.9%	-2.3%	-7.0%	-0.1%	2.3%	-51.9*
O=C(C1COc2ccccc2O1)N1CCN(S(=O)(=O)c2cc(F)ccc2F)CC1 (stereo not given)	-2.6%	-2.3%	0.5%	-10.9%	1.9%	-1.8
COC(=O)[C@@H]1CCCN1Cc1ccc2c(c1)CN(Cc1cccn1-c1ccc(Cl)cn1)CCO2	x	-4.2%	x	x	x	x
N#C/C(=C/c1ccc(N2CCOCC2)o1)c1nc2ccccc2[nH]1	-23.9%	-8.9%	u	u	56.2µM*	-21.4
COc1ccc(CN(Cc2ccccc2)C(=O)c2ccccc2)cc1COc1ccc(NC(C)=O)cc1	x	x	18.5%	x	x	x
